This passage reports AC50 and outcome results from PubChem BioAssay (EPA / NIEHS).

Broadly, the AC50 is the midpoint of the concentration-response curve, whichever way the signal moves.

Results filed as inconclusive are left out. The source made the active and inactive calls. The calls were made as follows, unless noted: active = hit-call score of the fitted dose curve at least 0.9, where 1 is the maximum; inactive = score below 0.9.

Experiment [1] addresses human Retinoic Acid Receptor gamma (RARg), RARG (gene 5916) (UniProt P13631). Briefly: ATG_RARg_TRANS: Attagene TRANS-FACTORIAL HepG2 Assay for human Retinoic Acid Receptor gamma (RARg) (AID 2283009; active = hit-call score of the fitted dose curve at least 0.9, where 1 is the maximum;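 as to AC50: AC50 is for reporter induction above DMSO meaning RARg activation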). The procedure, abridged:
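Transient transfection of HepG2 with multi-reporter constructs, then 24 h chemical treatment. Total RNA isolated, reverse-transcribed, PCR-amplified, fluorescently labelled and resolved by capillary electrophoresis; activity scored as mRNA induction versus DMSO.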

For experiment [2], the target named is Retinoic acid receptor RXR-alpha (Homo sapiens) (UniProt P19793). Briefly: ATG_RXRa_TRANS: Attagene TRANS-FACTORIAL HepG2 Assay for human Retinoid X Receptor alpha (RXRa) (AID 2283012; active = hit-call score of the fitted dose curve at least 0.9, where 1 is the maximum). The gist of the method: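 Transient transfection of human HepG2 with multiple GAL4-UAS reporter constructs; 24 h compound exposure; total RNA isolated, reverse-transcribed, PCR-amplified, 6-FAM labelled, HpaI-cut, resolved by capillary electrophoresis. Positive-direction fit versus DMSO.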
Sequence of Retinoic acid receptor RXR-alpha (Homo sapiens) (P19793 whole entry, looked up, the tested form may be a part): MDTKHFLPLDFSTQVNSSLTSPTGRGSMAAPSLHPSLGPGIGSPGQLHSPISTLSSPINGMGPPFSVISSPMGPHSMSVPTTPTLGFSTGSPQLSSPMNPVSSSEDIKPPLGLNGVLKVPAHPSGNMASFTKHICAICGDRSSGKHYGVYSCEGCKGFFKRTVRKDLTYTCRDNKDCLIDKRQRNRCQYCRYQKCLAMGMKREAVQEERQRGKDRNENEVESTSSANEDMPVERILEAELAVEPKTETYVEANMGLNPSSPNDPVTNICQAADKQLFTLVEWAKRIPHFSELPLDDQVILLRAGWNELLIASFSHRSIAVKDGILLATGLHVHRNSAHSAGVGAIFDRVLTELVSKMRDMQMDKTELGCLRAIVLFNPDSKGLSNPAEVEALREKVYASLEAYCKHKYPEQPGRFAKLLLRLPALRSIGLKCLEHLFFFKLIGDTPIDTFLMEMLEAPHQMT

The target in experiment [3] is human Retinoid X Receptor beta (RXRb), RXRB (gene 6257) (UniProt P28702). Briefly: ATG_RXRb_TRANS: Attagene TRANS-FACTORIAL HepG2 Assay for human Retinoid X Receptor beta (RXRb) (AID 2283013; active = hit-call score of the fitted dose curve at least 0.9, where 1 is the maximum). The procedure, abridged: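 Transfect HepG2 with GAL4-UAS multi-reporter constructs (chimeric NR-Gal4, TRANS format); dose compound 24 h; isolate RNA, RT-PCR, FAM primer extension, HpaI digest; quantify by capillary electrophoresis; positive direction vs DMSO.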
Sequence of human Retinoid X Receptor beta (RXRb), RXRB (gene 6257) (P28702 whole entry, looked up, the tested form may be a part): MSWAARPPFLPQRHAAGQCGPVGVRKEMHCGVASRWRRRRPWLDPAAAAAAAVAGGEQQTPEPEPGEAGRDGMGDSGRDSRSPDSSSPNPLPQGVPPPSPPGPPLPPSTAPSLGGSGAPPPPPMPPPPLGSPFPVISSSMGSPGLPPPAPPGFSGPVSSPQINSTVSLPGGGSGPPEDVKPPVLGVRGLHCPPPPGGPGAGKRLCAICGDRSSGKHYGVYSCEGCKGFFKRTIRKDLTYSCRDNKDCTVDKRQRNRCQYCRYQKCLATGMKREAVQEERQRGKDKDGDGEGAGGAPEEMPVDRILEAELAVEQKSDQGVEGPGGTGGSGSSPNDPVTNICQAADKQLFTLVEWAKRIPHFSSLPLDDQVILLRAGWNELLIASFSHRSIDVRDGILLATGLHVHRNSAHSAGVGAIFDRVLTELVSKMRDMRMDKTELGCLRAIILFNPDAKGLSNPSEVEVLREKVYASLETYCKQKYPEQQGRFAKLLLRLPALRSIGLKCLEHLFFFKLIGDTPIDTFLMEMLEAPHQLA

In experiment [4] the target is human Thyroid Receptor alpha (THRa1), THRA (gene 7067) (UniProt P10827). Briefly: ATG_THRa1_TRANS: Attagene TRANS-FACTORIAL HepG2 Assay for human Thyroid Receptor alpha (THRa1) (AID 2283014; active = hit-call score of the fitted dose curve at least 0.9, where 1 is the maximum). The gist of the method:
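HepG2 cells transiently transfected with multiplexed GAL4-UAS reporter units for exogenous chimeric THRa1-Gal4; reporter mRNA measured 24 h after dosing by RT-PCR, 6-FAM labelling, HpaI digestion and capillary electrophoresis. Gain-of-signal fitted versus DMSO baseline.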

Read-out in experiment [5]: E-selectin (Homo sapiens) (UniProt P16581)
Briefly: BSK_3C_Eselectin: BioMAP Diversity Plus: 3C Assay for Eselectin Biomarker Activity (AID 2283015).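 As to outcome: cell surface E-selectin protein quantified by ELISA 24 h after dosing.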 Conditions: primary human endothelial cells (HUVEC); actives raise or lower the signal. The gist of the method: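 Primary human umbilical vein endothelial cells (3C system) were dosed with chemical and cell-surface E-selectin measured by ELISA 24 h later. Bidirectional curve fitting used DMSO as negative control and baseline.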

Read-out in experiment [6]: Interleukin-1 alpha (IL1a), IL1A (gene 3552)
Briefly: BSK_BE3C_IL1a: BioMAP Diversity Plus: BE3C Assay for Interleukin-1 alpha (IL1a) Biomarker Activity (AID 2283016). Conditions: primary human bronchial epithelial cells; actives raise or lower the signal. The procedure, abridged:
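BE3C primary human bronchial epithelium; cpd 24 h; IL-1a by ELISA; bidirectional fit vs DMSO; parallel SRB (0.1% SRB, 10% TCA fix, 560 nm) for cytotoxicity.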

Read-out in experiment [7]: Monocyte Chemoattractant Protein-1 (MCP1), CCL2 (gene 6347)
Briefly: BSK_3C_MCP1: BioMAP Diversity Plus: 3C Assay for Monocyte Chemoattractant Protein-1 (MCP1) Biomarker Activity (AID 2283017). Particulars: primary human endothelial cells (HUVEC); actives raise or lower the signal. The gist of the method:
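Primary human umbilical vein endothelial cells (3C system) were exposed to test chemical for 24 h, after which MCP-1 was quantified by ELISA. Activity was fitted bidirectionally against DMSO as negative control and baseline.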

Read-out in experiment [8]: Monocyte Chemoattractant Protein-1 (MCP1), CCL2 (gene 6347)
Briefly: BSK_4H_MCP1: BioMAP Diversity Plus: 4H Assay for Monocyte Chemoattractant Protein-1 (MCP1) Biomarker Activity (AID 2283018). Particulars: primary human endothelial cells (HUVEC); actives raise or lower the signal. The gist of the method: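 ELISA read-out of MCP-1 from human vascular endothelial primary cells taken at 24 hours after compound exposure. Activity was fitted in both directions relative to DMSO, which served as negative control.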

Read-out in experiment [9]: Human Leukocyte Antigen - DR isotype (HLADR), HLA-DRA (gene 3122)
Briefly: BSK_3C_HLADR: BioMAP Diversity Plus: 3C Assay for Human Leukocyte Antigen - DR isotype (HLADR) Biomarker Activity (AID 2283019). Conditions: primary human endothelial cells (HUVEC); actives raise or lower the signal. The procedure, abridged: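 Primary human umbilical vein endothelial cells (3C system) were dosed with compound and cell-surface HLA-DR was quantified by ELISA at 24 h. Activity was fitted bidirectionally against DMSO as negative control and baseline.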

Read-out in experiment [10]: Interleukin-8 (IL8), CXCL8 (gene 3576)
Briefly: BSK_3C_IL8: BioMAP Diversity Plus: 3C Assay for Interleukin-8 (IL8) Biomarker Activity (AID 2283020). Particulars: primary human endothelial cells (HUVEC); actives raise or lower the signal. The gist of the method:
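ELISA read-out of IL-8 from human umbilical vein endothelium, measured 24 h after chemical dosing. Activity is expressed relative to DMSO negative control, with both increases and decreases fitted.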

Read-out in experiment [11]: Monokine induced gamma interferon (MIG), CXCL9 (gene 4283)
Briefly: BSK_3C_MIG: BioMAP Diversity Plus: 3C Assay for Monokine induced gamma interferon (MIG) Biomarker Activity (AID 2283021).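 As to AC50: MIG protein level measured by immunoassay in the treated endothelial cultures.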 Conditions: primary human endothelial cells (HUVEC); actives raise or lower the signal. The gist of the method:
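Read-out is ELISA detection of MIG on human umbilical vein endothelial cells, taken 24 h after dosing. Gain or loss of signal was scored relative to DMSO controls using bidirectional curve fitting.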

The target in experiment [12] is human Vitamin D Receptor (VDR), VDR (gene 7421) (UniProt P11473). Briefly: ATG_VDR_TRANS: Attagene TRANS-FACTORIAL HepG2 Assay for human Vitamin D Receptor (VDR) (AID 2283022; active = hit-call score of the fitted dose curve at least 0.9, where 1 is the maximum). The procedure, abridged: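 HepG2 cells were transiently transfected with multiple GAL4-UAS reporter units, so signal reflects exogenous chimeric receptor-Gal4 activity. After 24 h compound exposure, reporter mRNA was measured by RT-PCR, fluorescent labelling and capillary electrophoresis, fitted for gain of signal versus DMSO.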
Sequence of human Vitamin D Receptor (VDR), VDR (gene 7421) (P11473 whole entry, looked up, the tested form may be a part): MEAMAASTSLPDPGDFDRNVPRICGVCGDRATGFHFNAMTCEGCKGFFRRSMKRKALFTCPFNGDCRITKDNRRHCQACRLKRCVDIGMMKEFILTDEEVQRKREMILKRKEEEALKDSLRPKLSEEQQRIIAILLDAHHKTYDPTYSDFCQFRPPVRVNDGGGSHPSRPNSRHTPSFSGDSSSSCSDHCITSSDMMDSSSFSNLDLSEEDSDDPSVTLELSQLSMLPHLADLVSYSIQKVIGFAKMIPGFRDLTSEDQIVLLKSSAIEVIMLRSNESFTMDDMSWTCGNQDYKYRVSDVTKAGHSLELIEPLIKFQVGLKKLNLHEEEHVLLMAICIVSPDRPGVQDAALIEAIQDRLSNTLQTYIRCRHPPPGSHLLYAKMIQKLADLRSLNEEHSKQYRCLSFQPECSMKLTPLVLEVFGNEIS

Read-out in experiment [13]: Matrix Metallopeptidase 1 (MMP1), MMP1 (gene 4312)
Briefly: BSK_BE3C_MMP1: BioMAP Diversity Plus: BE3C Assay for Matrix Metallopeptidase 1 (MMP1) Biomarker Activity (AID 2283024). Particulars: primary human bronchial epithelial cells; actives raise or lower the signal. The gist of the method: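 Human bronchial epithelial cells (BE3C system) exposed to compound for 24 h; MMP1 then quantified by ELISA. Activity was fitted in both directions relative to DMSO.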

The nature of experiment [14]: BSK_3C_Vis: BioMAP Diversity Plus: 3C Assay for Morphology Visualization (AID 2283025).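 Also: fitted both ways so gain or loss versus DMSO counts.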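 As to AC50: light microscopy image of cell morphology used as background control.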 Conditions: primary human endothelial cells (HUVEC). The procedure, abridged:
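Chemicals were added to primary human umbilical vein endothelium, cells were incubated 24 h, and morphology was then visualized by light microscopy. Gain or loss of signal was fitted bidirectionally relative to DMSO.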

Read-out in experiment [15]: Pselectin, SELP (gene 6403)
Briefly: BSK_4H_Pselectin: BioMAP Diversity Plus: 4H Assay for Pselectin Biomarker Activity (AID 2283026). Conditions: primary human endothelial cells (HUVEC); actives raise or lower the signal. The gist of the method:
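ELISA read-out of P-selectin on human umbilical vein endothelium after 24 h of dosing. Values derive from bidirectional fitting relative to DMSO. Parallel SRB protein staining flagged overt cytotoxicity.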

Experiment [16] in a line: BSK_4H_SRB: Viability Assessment in the BioMAP Diversity Plus: 4H Assay (AID 2283027).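 Also: cells exposed to compound for 24 h before staining.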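 As to AC50: curves fitted both ways versus DMSO so AC50 may be loss or gain.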 Conditions: primary human endothelial cells (HUVEC). The procedure, abridged: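 Human umbilical vein endothelial cells, 24 h after chemical dosing; total protein measured by 0.1% sulforhodamine B staining after 10% TCA fixation, read at 560 nm. Bidirectional fitting against DMSO.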
Experiment [17] is described as follows: BSK_BE3C_SRB: Viability Assessment in the BioMAP Diversity Plus: BE3C Assay (AID 2283028). Conditions: primary human bronchial epithelial cells. The gist of the method:
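Human primary bronchial epithelial cells were exposed to test chemicals for 24 h. Total protein in parallel cultures was then measured by staining with 0.1% sulforhodamine B after 10% TCA fixation, with absorbance read at 560 nm. Activity was fitted bidirectionally against DMSO.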

Read-out in experiment [18]: Thrombomodulin, THBD (gene 7056)
Briefly: BSK_3C_Thrombomodulin: BioMAP Diversity Plus: 3C Assay for Thrombomodulin Biomarker Activity (AID 2283029). Particulars: primary human endothelial cells (HUVEC); actives raise or lower the signal. The procedure, abridged: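 Read-out is ELISA of thrombomodulin on human umbilical vein endothelium 24 h after chemical dosing. Gain or loss of signal is scored relative to DMSO. Overt cytotoxicity is checked in parallel cultures by sulforhodamine B staining.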

Experiment [19] can be described thus: BSK_3C_SRB: Viability Assessment in the BioMAP Diversity Plus: 3C Assay (AID 2283023).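 Also: fitted both ways against DMSO so a hit may be signal rise or drop.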 Conditions: primary human endothelial cells (HUVEC). The gist of the method:
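Primary human umbilical vein endothelial cells in the 3C system were read 24 h after compound dosing. Total protein was stained with 0.1% sulforhodamine B after 10% TCA fixation and read at 560 nm, with bidirectional fitting against DMSO as baseline.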

Experiment [20] addresses human RAR-related Orphan Receptor gamma (RORg), RORC (gene 6097) (UniProt P51449). Briefly: ATG_RORg_TRANS: Attagene TRANS-FACTORIAL HepG2 Assay for human RAR-related Orphan Receptor gamma (RORg) (AID 2283011; active = hit-call score of the fitted dose curve at least 0.9, where 1 is the maximum). The procedure, abridged:
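Readout: reporter transcript induction (RT-PCR, fluorescent primer extension, capillary electrophoresis) after 24 h compound exposure of transiently transfected HepG2 cells carrying a RORg-Gal4 chimera and GAL4-UAS reporters; DMSO served as baseline, with increasing signal fitted.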

Sequence of human Thyroid Receptor alpha (THRa1), THRA (gene 7067) (P10827 whole entry, looked up, the tested form may be a part): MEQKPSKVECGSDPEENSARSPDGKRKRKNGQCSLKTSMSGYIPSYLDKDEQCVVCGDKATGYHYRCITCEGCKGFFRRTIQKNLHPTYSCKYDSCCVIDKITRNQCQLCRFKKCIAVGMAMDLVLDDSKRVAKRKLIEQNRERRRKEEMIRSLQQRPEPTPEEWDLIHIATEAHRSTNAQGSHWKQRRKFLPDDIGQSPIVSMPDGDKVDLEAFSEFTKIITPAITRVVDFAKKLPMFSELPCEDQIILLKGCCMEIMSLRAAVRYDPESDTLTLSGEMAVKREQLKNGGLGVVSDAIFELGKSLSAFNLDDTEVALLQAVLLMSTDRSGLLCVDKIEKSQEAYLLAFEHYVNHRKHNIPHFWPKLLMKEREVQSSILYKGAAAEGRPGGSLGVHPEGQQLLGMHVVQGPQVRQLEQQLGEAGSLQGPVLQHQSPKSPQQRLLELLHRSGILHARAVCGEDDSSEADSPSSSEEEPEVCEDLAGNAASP
Sequence of human Retinoic Acid Receptor gamma (RARg), RARG (gene 5916) (P13631 whole entry, looked up): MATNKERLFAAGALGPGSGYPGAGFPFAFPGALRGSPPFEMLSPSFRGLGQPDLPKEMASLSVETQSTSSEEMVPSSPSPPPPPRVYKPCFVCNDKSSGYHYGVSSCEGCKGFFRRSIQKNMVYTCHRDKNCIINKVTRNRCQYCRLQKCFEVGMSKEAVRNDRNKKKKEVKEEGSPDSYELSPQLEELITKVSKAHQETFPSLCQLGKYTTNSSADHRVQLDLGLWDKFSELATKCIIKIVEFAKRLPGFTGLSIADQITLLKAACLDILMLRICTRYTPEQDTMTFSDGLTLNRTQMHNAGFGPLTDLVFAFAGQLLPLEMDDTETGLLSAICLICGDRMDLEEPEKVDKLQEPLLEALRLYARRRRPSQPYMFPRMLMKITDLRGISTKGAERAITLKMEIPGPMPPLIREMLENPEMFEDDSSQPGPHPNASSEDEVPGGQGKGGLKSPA
Sequence of E-selectin (Homo sapiens) (P16581 whole entry, looked up): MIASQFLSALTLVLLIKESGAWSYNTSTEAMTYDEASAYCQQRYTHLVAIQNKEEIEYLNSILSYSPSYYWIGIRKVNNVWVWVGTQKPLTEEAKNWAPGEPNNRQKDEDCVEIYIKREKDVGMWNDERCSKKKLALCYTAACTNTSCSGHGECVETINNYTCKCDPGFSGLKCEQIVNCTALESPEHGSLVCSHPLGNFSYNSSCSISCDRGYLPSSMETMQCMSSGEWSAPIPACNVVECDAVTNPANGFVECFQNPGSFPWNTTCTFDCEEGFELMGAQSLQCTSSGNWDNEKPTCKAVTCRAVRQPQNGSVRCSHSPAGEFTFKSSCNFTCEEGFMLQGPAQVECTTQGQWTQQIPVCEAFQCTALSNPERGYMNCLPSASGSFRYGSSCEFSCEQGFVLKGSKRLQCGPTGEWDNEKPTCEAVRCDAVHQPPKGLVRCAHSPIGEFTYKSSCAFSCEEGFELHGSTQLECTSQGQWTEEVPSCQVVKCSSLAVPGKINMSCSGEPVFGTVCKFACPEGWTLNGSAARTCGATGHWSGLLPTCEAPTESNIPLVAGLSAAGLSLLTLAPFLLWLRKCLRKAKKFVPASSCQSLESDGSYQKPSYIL
Sequence of human RAR-related Orphan Receptor gamma (RORg), RORC (gene 6097) (P51449 whole entry, looked up, the tested form may be a part): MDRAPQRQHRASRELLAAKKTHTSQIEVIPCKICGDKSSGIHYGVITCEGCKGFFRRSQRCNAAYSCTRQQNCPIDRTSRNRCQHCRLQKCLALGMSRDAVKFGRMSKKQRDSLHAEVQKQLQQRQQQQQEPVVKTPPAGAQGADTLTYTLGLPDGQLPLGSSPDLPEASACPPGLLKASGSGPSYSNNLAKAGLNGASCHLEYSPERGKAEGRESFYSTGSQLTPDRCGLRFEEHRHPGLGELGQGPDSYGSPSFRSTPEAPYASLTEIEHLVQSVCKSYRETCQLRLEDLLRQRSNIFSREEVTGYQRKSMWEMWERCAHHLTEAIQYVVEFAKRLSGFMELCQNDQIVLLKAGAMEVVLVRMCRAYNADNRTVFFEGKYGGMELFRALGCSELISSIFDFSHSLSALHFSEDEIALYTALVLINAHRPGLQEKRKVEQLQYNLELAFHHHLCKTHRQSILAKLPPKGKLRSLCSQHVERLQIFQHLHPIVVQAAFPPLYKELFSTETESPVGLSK

With `Cc1c([N+](=O)[O-])cc2c(c1[N+](=O)[O-])C(C)(C)CC2(C)C`, the AC50 in experiment [1] is 2.08 µM (active); in experiment [2], 8.24 µM (active); in [3], 1.37 µM (active); in experiment [9] it was 11.9 µM (active); in [10], 2.03 µM (active); in experiment [14], 37.5 µM (active). The result in [4], in experiment [5], in experiment [6], in experiment [7], in experiment [8] and in experiment [11] was inactive. In addition, the outcome in experiment [12], in [13], in [15], in [16], in [17] and in experiment [18] was inactive.
In the case of `O=S1(=O)OCC2C(CO1)C1(Cl)C(Cl)=C(Cl)C2(Cl)C1(Cl)Cl` (stereo unspecified), the compound was classed as inactive in [1], in experiment [2], in experiment [5], in [6], in experiment [7] and in experiment [10]. Further, the result in [11], in experiment [13], in experiment [14], in [17] and in experiment [18] was inactive. The AC50 in experiment [8] is 10.1 µM (active); in experiment [9], 24.1 µM (active); in [15] it was 12.2 µM (active); in [16], 12.3 µM (active).
For `O=C(O)C=CC(F)(C(F)(F)F)C(F)(F)F`, the outcome in [1], in [2], in experiment [4], in experiment [5], in [6] and in experiment [7] was inactive. Also, the result in [9], in experiment [10], in experiment [11], in experiment [12], in experiment [19] and in experiment [13] was inactive. Besides, the outcome in experiment [15], in experiment [16], in experiment [17] and in experiment [18] was inactive.
Regarding `CN(C)C(=O)Cl`, the call in experiment [1], in experiment [3], in [4], in experiment [5], in [6] and in experiment [7] was inactive. Further, the outcome in [9], in experiment [10], in experiment [11], in experiment [12], in experiment [13] and in experiment [14] was inactive. The outcome in experiment [15], in experiment [16], in [17] and in [18] was inactive.
With `O=C(O)C(F)(F)C(F)(F)C(=O)O`, the outcome in [1], in experiment [20], in experiment [2], in experiment [4], in experiment [5] and in experiment [6] was inactive. Also, the outcome in experiment [7], in [8], in experiment [9], in [10], in experiment [11] and in [12] was inactive. Besides, the outcome in experiment [13], in experiment [15], in experiment [16], in experiment [17] and in [18] was inactive.
Take `O=NN1CCCC1`: the compound was classed as inactive in [1], in [20] and in [4].
With `O=S(=O)(F)C(F)(F)C(F)(F)C(F)(F)C(F)(F)C(F)(F)C(F)(F)C(F)(F)C(F)(F)F`, the call in [1], in experiment [2], in experiment [4], in experiment [5], in experiment [6] and in experiment [7] was inactive. Also, the outcome in [9], in experiment [10], in experiment [11], in experiment [12], in experiment [13] and in [15] was inactive. Also, the outcome in experiment [16], in [17] and in [18] was inactive.
As for `ClC1=C(Cl)C2(Cl)C3C(Cl)C(Cl)CC3C1(Cl)C2(Cl)Cl` (stereo unspecified), the AC50 is 7.61 µM (active) in experiment [1]; 23.8 µM (active) in [3]; 29.7 µM (active) in [5]; 34.3 µM (active) in experiment [7]; 17.5 µM (active) in experiment [9]; 35.6 µM (active) in experiment [10]. Further, the half-maximal activity concentration (AC50) in experiment [11] is 35.6 µM (active); in experiment [13], 14.4 µM (active); in [14], 37.3 µM (active); in experiment [15], 24.7 µM (active); in experiment [16], 29.6 µM (active). The compound was classed as inactive in experiment [2], in experiment [4], in experiment [6], in [12], in experiment [17] and in experiment [18].
Take `N#C/C=C/c1ccccc1`: the call in experiment [1], in experiment [20], in experiment [3] and in experiment [4] was inactive.
